# Screening data from PubChem.
# The list is not random: actives were taken first. Their share in the collection is about 4.6%.
# D1 potentiator: Potentiators of Human D1 Dopamine Receptor: qHTS. HEK293 TREx D1 cells, calcium flux, dopamine EC20 potentiation. 360,000 tested, 0.036% active. D(1A) dopamine receptor (Homo sapiens), P21728. potentiation, % at 10 µM. AID 504651, 2011; in the data active = potentiation above about 30%; note: 0% is about no effect
# TRHR enhancer: qHTS for Small Molecule Agonists and Allosteric Enhancers of Human TRH Receptor: Primary Screen for Enhancers; Thyrotropin-releasing hormone receptor (Homo sapiens), P34981; TRHR cells, fluo-8 calcium fluorescence, EC20 TRH enhancement; enhancement, % at 2 µM; 360,000 tested, 0.66% active; AID 493056, 2011; in the data active = enhancement above about 30%; note: 0% is about no effect
# Target sequence (P34981 whole entry, looked up): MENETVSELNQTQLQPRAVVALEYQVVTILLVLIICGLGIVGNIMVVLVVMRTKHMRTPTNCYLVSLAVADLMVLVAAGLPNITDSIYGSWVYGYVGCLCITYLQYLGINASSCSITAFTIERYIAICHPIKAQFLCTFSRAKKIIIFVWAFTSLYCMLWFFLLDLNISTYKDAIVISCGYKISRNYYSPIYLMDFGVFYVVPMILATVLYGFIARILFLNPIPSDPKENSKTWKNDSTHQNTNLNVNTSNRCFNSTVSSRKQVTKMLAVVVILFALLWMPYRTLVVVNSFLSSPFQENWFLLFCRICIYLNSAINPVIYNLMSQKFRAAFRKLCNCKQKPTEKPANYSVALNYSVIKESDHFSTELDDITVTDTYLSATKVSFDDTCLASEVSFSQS
#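 TRHR-expressing cells loaded with fluo-8 calcium dye were read kinetically (ex 480/em 530) during compound addition, then stimulated with an EC20 of TRH (10 nM final). Enhancement of the Gq-mediated intracellular calcium response was scored.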
# D1 antagonist: Antagonist of Human D 1 Dopamine Receptor: qHTS. D(1A) dopamine receptor (Homo sapiens), P21728. HEK293 TREx D1 cells, calcium flux, dopamine EC80; hits give low values. activity change, negative = inhibition, % at 10 µM. 360,000 tested, 3.2% active. AID 504652, 2011; in the data active = activity change below about -30%; note: % is set by controls: 0 for no effect and ±100 for the full control effect
#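 Compound effects on dopamine-evoked calcium signalling were measured in tetracycline-induced HEK293 Trex D1 cells. Dopamine at EC80 followed a 180 s compound pre-read, and fluorescence was tracked kinetically for 180 s more.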
# TRHR agonist: qHTS for Small Molecule Agonists and Allosteric Enhancers of Human TRH Receptor: Primary Screen for Agonists. Thyrotropin-releasing hormone receptor (Homo sapiens), P34981. TRHR cells, calcium flux fluo-8, FDSS agonist mode. activation, % at 2 µM. 360,000 tested, 0.18% active; note: 0% is about no effect
#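 TRHR-expressing cells loaded with fluo-8 calcium dye; 23 nL library compound pin-transferred, kinetic FDSS fluorescence (Ex 480/Em 530) recorded about 180 s for agonist-induced calcium release, before a 10 nM TRH EC20 addition for potentiator mode.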
# D1 ag: Allosteric Agonists of the Human D1 Dopamine Receptor: qHTS | activation, % at 2 µM | 360,000 tested, 1% active | HEK293 T-REx D1 cells, calcium flux, agonist mode; note: 0% is about no effect
#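 Agonism was scored from calcium flux recorded over 180 s (1 read/s) after pintool compound addition, following a 10-cycle baseline. Cells were inducible force-coupled HEK293 TREx D1, plated overnight at 30 C and loaded with no-wash calcium dye.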
# The depositor's hits bear a star; · = no result given. Cut-off read from the data, not from the text of the source, unless noted: active = activation above about 30%; inactive = the rest.
SMILES,D1 potentiator,TRHR enhancer,D1 antagonist,TRHR agonist,D1 ag
CCOc1ccc(NC(=O)Cn2cc(C(=O)c3ccc(OCC)cc3)c(=O)c3cc4c(cc32)OCCO4)cc1,-1,-2,9,1,1
Cc1ccc(CNS(=O)(=O)c2cc3c(cc2Cl)NC(=O)CO3)o1,4,0,-17,0,2
COc1ccc(OC)c(N=CC2=C(O)CC(C)(C)CC2=O)c1,-7,6,1,0,1
COc1ccccc1OC(C)C(=O)Nc1cccc(-c2nc3ccccc3o2)c1 (stereo not given),-1,6,-8,-1,32*
Cc1cccc(-n2c(Cc3ccccc3)n[nH]c2=S)c1,-5,-10,-40*,0,1
COc1ccc(OC)c(NC(=O)CN(c2ccc(C)cc2)S(=O)(=O)c2c(C)n[nH]c2C)c1,-1,2,14,-1,2
CCCn1c(=O)c(C(=O)Nc2cccc(C)n2)c(O)c2ccccc21,4,9,14,1,4
COc1ccc(/C=N/n2cc(-c3ccc(OC)cc3)nc2N)cc1,2,0,-38*,1,-1
Cc1cccc(/N=C/c2c(O)[nH]c3ccccc23)n1,-8,-6,-14,0,33*
CNC(=O)c1ccccc1NC(=O)c1c(O)c2c([nH]c1=O)CCCC2,-6,1,15,-1,1
O=C(Nc1ccc(-c2nc3cc(Cl)ccc3c(=O)o2)cc1)c1ccco1,-9,8,-32*,0,1
O=C(c1cnsn1)N1CCCC(Nc2ccc(F)c(F)c2)C1 (stereo not given),-5,5,-65*,-1,1
CCc1c(C)nc(SCC(=O)N2CCN(c3ccccc3OC)CC2)[nH]c1=O,-5,-11,-4,-1,2
Cc1ccc(C23CC4CC(CC(NC(=O)NCCN(C)C)(C4)C2)C3)cc1,-5,-2,10,0,6
Cn1ccc(C(=O)Nc2ccc(Br)cc2Br)n1,-16,-2,-43*,0,1
Cc1cc(C)cc(NC(=O)C2CCN(S(=O)(=O)c3c(C)n[nH]c3C)CC2)c1,-18,-6,-77*,0,0
COc1ccc(NC(=S)N/N=C2/CCCc3c(C)cc(C)cc32)cc1,4,-1,-40*,0,1
N=C1/C(=C\c2ccc(-c3cccc(Cl)c3)o2)C(=O)N=C2SC=C(c3ccccc3)N12,5,2,5,1,0
c1ccc(CN2CCN(CCOCCOc3cccc4ccccc34)CC2)cc1,-9,10,-43*,1,22
COc1cc(OC)cc(C(=O)OCc2cc3ccccc3[nH]c2=O)c1,-12,22,-40*,0,0
CC1=C(c2ccc(C)c(C)c2)S(=O)(=O)N=C1N1CCC(C(=O)NCCc2ccc(Cl)cc2)CC1,-7,6,-23,0,10
CCOC(=O)C1(CCc2ccccc2)CCN(C(=O)CN2C(=O)CSC2=O)CC1,2,-1,-13,0,48*
Cc1ccccc1NC(=O)Cn1c(CCC(=O)O)ccc1-c1cccs1,-6,3,-42*,0,4
CCOC(=O)C(=CNc1ccc(Cl)cn1)C(=O)OCC,0,5,-40*,-1,1
COc1ccc(CC(=O)NC(=S)Nc2ccc(S(N)(=O)=O)cc2)cc1,-9,0,10,2,34*
SMILES,D1 potentiator,TRHR enhancer,D1 antagonist,TRHR agonist,D1 ag
COc1ccccc1OCCSc1nc(N)cc(N)n1,-9,3,-84*,0,0
CCCSc1oc(-c2ccco2)nc1S(=O)(=O)c1ccc(Br)cc1,2,9,-36*,0,17
CCOC(=O)N1CCN(c2c(N3CCN(c4ccccc4OC)CC3)c(=O)c2=O)CC1,-3,-11,-33*,-1,0
COC(=O)c1cc(Br)c(=O)n(CCN2CCCC2)c1,-8,-6,-7,1,2
CCOc1ccc(C2N3CC4(C(C)C)CN2CC(C(C)C)(C3)C4=O)cc1OC (stereo not given),4,-3,-3,1,1
C/C=C1\C(OC2OC(CO)C(O)C(O)C2O)OC=C(C(=O)OC)C1CC(=O)OCC1C(C)C(OC(=O)CC2C(C(=O)OC)=COC(OC3OC(CO)C(O)C(O)C3O)/C2=C\C)CC1C(CO)CO (stereo not given),-2,-1,-31*,0,-1
CCOC(=O)C1CSC(CC(=O)Nc2ccc(Cl)c(Cl)c2)C(=O)N1 (stereo not given),-9,13,-32*,0,20
Cc1cccc(OC(=O)CSc2nnc(-c3ccc4c(c3)OCO4)o2)c1C,-1,0,4,0,1
O=c1cc(-c2ccc(F)cc2)nc(SCc2nc(-c3ccc(Cl)cc3)no2)[nH]1,-2,43*,-9,0,2
COc1ccc(N/C(=N/c2nc(C)cc(C)n2)NC(=O)c2ccccc2)cc1,-14,-5,-59*,0,0
Cn1cc(C(=O)c2ccccc2)cc1-c1nc2ccccc2n1C,1,2,-31*,0,5
COc1ccc(C(=O)NCC(c2ccc(N(C)C)cc2)N2CCc3ccccc32)cc1OC (stereo not given),0,-4,-1,-2,3
Cc1cccc(CCNC(=O)C2CCN(S(=O)(=O)c3cccc4cccnc34)CC2)c1,6,14,-5,-1,-1
O=c1[nH]c2ccc(NCc3ccccc3F)cc2[nH]1,6,2,-3,2,0
CCOC(=O)c1c(C)[nH]c(C)c1S(=O)(=O)N1CCCC(C(=O)NCc2ccc(C)cc2)C1 (stereo not given),-3,-2,-3,-1,1
CCCn1c(Nc2cccc(OC)c2)nc2ccccc21,-7,-10,-18,-1,-1
Cc1cccc(/N=C/c2sc3ccccc3c2O)n1,-6,14,3,10,52*
O=C(O)Cc1sc(Nc2ccc(Cl)cc2)nc1-c1cccs1,-7,4,-16,4,9
CNS(=O)(=O)c1cn(CC(=O)N2CCN(c3ccccc3F)CC2)cc1S(=O)(=O)NC,0,2,-6,-1,2
COc1cc(OC)c(OC)cc1CN1CCc2nc(N3CCN(c4ccccc4F)CC3)ncc2C1,0,2,-2,1,0
CCN(CC)c1ccc(S(=O)(=O)N2CCOCC2)cc1NC(=O)CN1C(=O)NC2(CCCC2)C1=O,-6,-9,-10,0,1
Cc1ccc(C2C=C(c3ccccc3)Nc3nc(NS(=O)(=O)c4ccccc4)nn32)cc1 (stereo not given),-3,9,10,13,31*
CCn1cc2nc(SCC(=O)Nc3cc(OC)cc(OC)c3)n(Cc3ccc(Cl)cc3)c(=O)c2n1,-1,8,-11,3,8
CCc1ccc(NC(=O)CC2C(=O)N(c3ccc(Cl)cc3)C(=O)N2Cc2cccs2)cc1 (stereo not given),-3,2,-13,1,8
COc1ccc(Cl)cc1NC(=O)CN1CCC(n2nnc3cc(C)ccc32)CC1,-8,0,-37*,0,2
